Results published in PubChem BioAssay AID687001 (Broad Institute, 2013).
Measured potencies and affinities stand elsewhere. Active and inactive are the calls of the source.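 How the source made its calls: active means signal-lowering compounds whose fitted half-maximal concentration is at or below twice the top tested dose in every run; inconclusive means runs disagree, flat 30 to 70% inhibition, or poor curve fit; inactive means the rest.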

Target: Protein S100-A4 (Homo sapiens) (UniProt P26447)
Test: human S100A4 peptide interaction inhibition curves – biochemical, fluorescence polarization, cherry-picked hits, dose response (AID 687001)
Settings: FP, S100A4/TAMRA-myosin IIA peptide binding; series mostly up to 11 µM

Protein S100-A4 (Homo sapiens), sequence (P26447 whole entry, looked up): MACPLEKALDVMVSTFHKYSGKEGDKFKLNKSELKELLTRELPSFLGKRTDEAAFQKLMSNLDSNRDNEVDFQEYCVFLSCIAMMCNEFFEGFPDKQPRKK

| Structure (SMILES) | outcome |
| --- | --- |
| CCOC(=O)[C@]12CCCC=C1N(Cc1ccc3c(c1)OCO3)C(=O)[C@H](CC(=O)NCC1CCCCC1)C2 | inactive |
| CCCCCC(=O)Nc1cc(S(=O)(=O)N2CCOCC2)ccc1N1CCCCC1 | inactive |
| COc1ccc(C(=O)O)cc1S(=O)(=O)Nc1ccccc1-c1ccccc1 | inactive |
| Cc1cc2cc(CNC(=O)Nc3cccc(Cl)c3)ccc2n1C | inactive |
| COc1ccccc1-c1ccc2c(c1)O[C@H](CN(C)C(C)=O)[C@@H](C)CN([C@@H](C)CO)S2(=O)=O | inactive |
| O=C(Cc1ccccn1)N[C@@H]1CC[C@@H](CCNS(=O)(=O)c2cccc(F)c2)O[C@H]1CO | inactive |
| COc1ccc(N(CC(=O)NC2CCCCC2)C(=O)CNC(=O)c2cccs2)cc1OC | inactive |
| COc1ccc(Cl)cc1NC(=O)CN(C)C(=O)CCCc1c[nH]c2ccccc12 | inactive |
| O=C(Nc1ccccc1F)N1C[C@@H]2[C@H](c3ccccc31)[C@@H](CO)N2C(=O)C1CCCC1 | inactive |
| CC[C@]12c3[nH]c4ccc(Cl)cc4c3CCN1C(=O)[C@@H](CC(=O)NCCCn1ccnc1)C[C@@H]2C(=O)N1CCN(C(=O)c2ccco2)CC1 | inactive |
| CC(C)CC1C(=O)N(Cc2cn(CC3CCCCC3)nn2)CCS(=O)(=O)N1Cc1ccc(-c2ccc(Cl)cc2)cc1 (centres undefined) | inactive |
| O=C(Nc1ccccc1F)N[C@@H]1CC[C@H](CCNC(=O)C2CCCCC2)O[C@H]1CO | inactive |
| CCCN1C[C@H](C)[C@H](OC)CN(C)C(=O)c2cc(NC(=O)NC3CCCCC3)ccc2OC[C@@H]1C | inactive |
| C[C@H](CO)N1C[C@H](C)[C@@H](CN(C)S(=O)(=O)c2cccs2)OCCCC[C@H](C)Oc2ccc(NS(C)(=O)=O)cc2C1=O | inactive |
| O=C(C[C@H]1C[C@@H]2c3cc(NC(=O)C4CCOCC4)ccc3O[C@@H]2[C@H](CO)O1)NCCN1CCCCC1 | inactive |
| C[C@H]1CN([C@@H](C)CO)C(=O)c2cc(NC(=O)NC3CCCCC3)ccc2O[C@@H]1CN(C)Cc1ccc(C(=O)O)cc1 | inactive |
| COc1ccc2c3c([nH]c2c1)[C@H](CO)N(S(C)(=O)=O)CC31CN(CC2CCOCC2)C1 | inactive |
| Cc1cc2nnc(SCC(=O)NCC(c3ccccc3)N(C)C)n2c2ccccc12 (centres undefined) | inactive |
| O=C(Nc1ccc(F)cc1)N1CCCCN2[C@H](CO)[C@H](c3ccc(C#Cc4ccccn4)cc3)[C@H]2C1 | inactive |
| O=C(COC(=O)CCCN1C(=O)c2cccc3cccc(c23)C1=O)NC1CCS(=O)(=O)C1 (centres undefined) | inactive |
| O=C(NCCCc1ccccc1)c1cccc(NC(=O)C2CCC2)c1 | inactive |
| C[C@@H]1CN([C@@H](C)CO)C(=O)c2cc(C#C[C@@H](C)O)cnc2O[C@H]1CN(C)C(=O)Cc1ccncc1 | inactive |
| CC(C(=O)NC1CCCCC1)N1C(=O)c2cccc3cccc1c23 (centres undefined) | inactive |
| C[C@H]1CN([C@@H](C)CO)C(=O)CCCn2nncc2CO[C@H]1CN(C)S(=O)(=O)c1ccc2c(c1)OCCCO2 | inactive |
